Each structure is given as a SMILES string. Inconclusive results are not listed. Active and inactive are the calls of the source. Unless noted, calls follow the shape of the dose curve; as a rule, active = well fitted curve in the direction sought with a large enough effect; inconclusive = small, poorly fitted or top-dose-only effect, or another doubt; inactive = no such curve, though single readings can be large; an effect the other way counts as inactive or inconclusive.

Experiment [1] in a line: qHTS assay for measurement of the activity of small molecule inhibitors on Zika virus induced Caspase-3 activity in human iPSC derived neural progenitor cells (hNPCs) (AID 1224857). Also: % of control where 0% means no effect; nearly all actives have a fitted effect of over 65% in size. In a few lines: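 After overnight (16–20 h) culture at 350 cells/well, hNPCs get compound, then ZIKV 2 FFU/cell one hour later. Six hours on, Caspase-Glo 3/7 is added and luminescence measured.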

The nature of experiment [2]: qHTS assay for measurement of the activity of small molecule inhibitors on Zika virus induced Caspase-3 activity in human astrocytoma cells (AID 1224859).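 Also: plate controls were ZIKV-infected untreated cells for no effect and uninfected cells for full effect.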 The essentials:
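Inhibition of Zika-induced caspase-3/7 activity: SNB-19 cells, 1 h compound pretreatment, ZIKV 2 FFU/cell for 6 h at 37 C, Caspase-Glo luminescence read-out.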
Background: qHTS replaces the single test concentration by a dilution series.

Experiment [3] in a line: qHTS assay to identify small molecule inhibitors of chordoma cells - UCH-1 (AID 1259355). Also: % is scaled to controls: 0 for no effect and ±100 for the full control effect; nearly all actives have a fitted effect of over 55% in size. In a few lines:
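Screening used approved and investigational drugs in 15-point titration against 800 seeded cells per well. A fixed combination of auranofin with camptothecin, doxorubicin, rubitecan and topotecan followed compound addition, and growth was scored by CellTiter-Glo after 48hr.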

A short description of experiment [4]: qHTS profiling for inhibitors of Plasmodium falciparum (3D7) proliferation (AID 743322).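 Also: infected erythrocytes exposed to compound for 72 h before lysis; 100% = DMSO vehicle wells and 0% = 0.29 µM artemisinin.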 The following applies: P. falciparum 3D7 proliferation; at 28.7 µM (top of the series). In a few lines:
(§1)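 Parasite DNA was quantified by SYBR Green I fluorescence (ex 485, em 535 nm) after overnight lysis in saponin/Triton buffer at room temperature. Cultures at 0.3% parasitemia and 2.5% hematocrit were first exposed to compound for 72 h at 37 C; signals were normalised to artemisinin (0.29 uM) and vehicle wells.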

Experiment [5] in a line: qHTS profiling for inhibitors of Plasmodium falciparum (DD2) proliferation (AID 743323; call rule not given here). The following applies: lower = more inhibition; at 28.7 µM (top of the series). The essentials:
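1536-well qHTS; infected RBCs 0.3% parasitemia/2.5% Hct final; cpd 72 h 37 C 5% CO2; lysis buffer + SYBR Green I, o/n RT dark; FI 485/535; norm. to 0.29 uM artemisinin and DMSO, plate-stack corrected.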

Experiment [6] can be described thus: qHTS profiling of the MIPE4 collection as inhibitors of Plasmodium falciparum (3D7) proliferation (AID 743344; call rule not given here;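 also: scaled between DMSO vehicle wells and 0.29 µM artemisinin as full inhibition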). To be noted: P. falciparum 3D7 in erythrocytes, SYBR Green DNA fluorescence, 72 h; at 9.64 µM (top of the series) unless noted. In a few lines: as §1
Experiment [7] is described as follows: qHTS profiling of the MIPE4 collection as inhibitors of Plasmodium falciparum (DD2) proliferation (AID 743345; call rule not given here). The following applies: P. falciparum Dd2 in erythrocytes, SYBR Green DNA, 72 h; at 9.64 µM (top of the series) unless noted. The essentials: as §1
Experiment [8] is described as follows: qHTS profiling of the MIPE4 collection as inhibitors of Plasmodium falciparum (DD2) proliferation (Rep 2) (AID 743346; call rule not given here). To be noted: P. falciparum Dd2 in erythrocytes, SYBR Green DNA, 72 h; at 9.64 µM (top of the series) unless noted. The essentials: as §1
The nature of experiment [9]: qHTS profiling of the MIPE4 collection as inhibitors of Plasmodium falciparum (HB3) proliferation (AID 743347; call rule not given here;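 also: plate controls were DMSO vehicle wells for no effect and artemisinin wells for full effect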). To be noted: P. falciparum HB3 in erythrocytes, SYBR Green DNA, 72 h; at 9.64 µM (top of the series) unless noted. The essentials:
as §1

For `O=C(O)c1ccccc1C(=O)Nc1ccc(S(=O)(=O)Nc2nccs2)cc1`, the outcome in experiment [1], in [2] and in experiment [3] was inactive.
Consider `CN1C[C@@H]2C[C@H]1CN2c1cc2c(cc1F)c(=O)c(C(=O)O)cn2C1CC1`, for which the call in experiment [1], in experiment [2] and in experiment [3] was inactive.
Regarding `CC(=O)OC[C@H]1O[C@@](COC(C)=O)(O[C@H]2O[C@H](COC(C)=O)[C@@H](OC(C)=O)[C@H](OC(C)=O)[C@H]2OC(C)=O)[C@@H](OC(C)=O)[C@@H]1OC(C)=O`, the compound was classed as inactive in [1], in experiment [2] and in [3].
As to `CC(C)NC[C@@H](O)COc1ccc(CC(N)=O)cc1`, the result in experiment [1], in experiment [2] and in [3] was inactive.
In the case of `CC(=O)N(CC(O)CN(C(C)=O)c1c(I)c(C(=O)NCC(O)CO)c(I)c(C(=O)NCC(O)CO)c1I)c1c(I)c(C(=O)NCC(O)CO)c(I)c(C(=O)NCC(O)CO)c1I` (configuration not stated), the compound was classed as inactive in [1], in experiment [2] and in experiment [3].
In [4], `CCCCCCCCCCOc1cc2c(=O)c(C(=O)OCC)c[nH]c2cc1OCC` registered a remaining parasite growth % (stronger effect = lower value) of 0.552%. Moreover, the activity, percent of control in experiment [5] was 2.1%. Also, the parasite growth, % of DMSO control in experiment [6] stood at 7.74% [at 28.5 µM]. For the same compound, in experiment [7], the parasite growth remaining, % of DMSO control (lower = more inhibition) stood at 7.98% [at 28.5 µM]. Besides, the parasite growth, % of control (lower = inhibition) in [8] was 14.5% [at 28.5 µM]. This compound yielded a growth, % of control in experiment [9] of 3.33% [at 28.5 µM]. In addition, the activity change, negative = inhibition in experiment [1] is 9.1% [at 4.53 µM] (inactive); in experiment [2], -3.7% [at 4.53 µM] (inactive). For the same compound, the outcome in [3] was inactive.
On to `CCN(CC)CC1CCCCN1CC(=O)N1c2ccccc2C(=O)Nc2cccnc21` (configuration not stated), for which the result in experiment [1], in experiment [2] and in experiment [3] was inactive.
For `O=C1c2cccc(O)c2C(=O)c2c(O)cccc21`, the call in experiment [1], in experiment [2] and in experiment [3] was inactive.
Turning to `CN[C@@H]1[C@@H](O)[C@@H](O[C@@H]2[C@H](O)[C@H](O[C@H]3OC(CN)=CC[C@H]3N)[C@@H](N)C[C@H]2N)OCC1(C)O` (some centres not stated), the outcome in [1], in [2] and in [3] was inactive.
Regarding `Cc1cc(OI)c(C(C)C)cc1-c1cc(C(C)C)c(OI)cc1C`, the call in experiment [1], in experiment [2] and in experiment [3] was inactive.
`NC(N)=NS(=O)(=O)c1ccc(N)cc1`: the compound was called inactive in [1], in experiment [2] and in experiment [3].
Take `CC(=O)OCC(COC(C)=O)OC(C)=O`: the compound was classed as inactive in [1], in experiment [2] and in experiment [3].
As to `CC(=O)N[C@@H](CC(C)C)C(=O)O`, the call in [1], in experiment [2] and in experiment [3] was inactive.
As to `O=c1[nH]c2cc(C(F)(F)F)c(N3CCOCC3)cc2n(CP(=O)(O)O)c1=O`, the call in [1], in [2] and in [3] was inactive.
For `NS(=O)(=O)c1cc(C2(O)NC(=O)c3ccccc32)ccc1Cl` (configuration not stated), the outcome in experiment [1], in experiment [2] and in [3] was inactive.
As for `COc1cc(C(=O)NCCCCCC(=O)O)cc(OC)c1OC`, the result in experiment [1], in experiment [2] and in [3] was inactive.
In the case of `O=C(O)c1ccc[n+]([O-])c1`, the compound was classed as inactive in [1], in [2] and in experiment [3].
As for `COc1ccc2cc(CCC(C)=O)ccc2c1`, the compound was called inactive in experiment [1], in experiment [2] and in experiment [3].
For `O=C(/C=C/c1ccc(O)c(O)c1)O[C@@H]1C[C@@](OC(=O)/C=C/c2ccc(O)c(O)c2)(C(=O)O)C[C@@H](O)[C@@H]1O`, the compound was classed as inactive in experiment [1], in [2] and in experiment [3].
Turning to `CC1(c2ccccc2)OC(C(=O)O)=CC1=O` (configuration not stated), the outcome in experiment [1], in experiment [2] and in [3] was inactive.
For the compound `NC(=O)NC1NC(=O)NC1=O` (configuration not stated), the call in experiment [1], in experiment [2] and in experiment [3] was inactive.
As for `Nc1ccc(S(=O)(=O)c2ccc(N)cc2)cc1`, in experiment [6], the parasite growth, % of DMSO control is 91.3%. Besides, the parasite growth remaining, % of DMSO control (lower = more inhibition) in experiment [7] is 103%. For the same compound, the parasite growth, % of control (lower = inhibition) in experiment [8] was 101%. Further, the growth, % of control in [9] came to 100%. The compound was classed as inactive in [1], in experiment [2] and in experiment [3].
For the compound `O=c1[nH]cnc2nc[nH]c12`, the result in experiment [1], in experiment [2] and in experiment [3] was inactive.
As to `NCC1CCC(C(=O)Oc2ccc(CCC(=O)O)cc2)CC1` (configuration not stated), the outcome in experiment [2] and in experiment [3] was inactive.
In the case of `CC(=O)Nc1ccc(OCCOCCOc2ccc(NC(C)=O)cc2)cc1`, the call in experiment [1], in experiment [2] and in experiment [3] was inactive.
`Cc1ccccc1N=Nc1ccc(N=Nc2c(O)ccc3ccccc23)c(C)c1`: the outcome in experiment [1], in experiment [2] and in [3] was inactive.

Values taken from PubChem BioAssay (NCATS).
